# Source: PubChem BioAssay (NCATS)
# Inconclusive results are not listed. Calls of active or inactive are those of the source. Unless noted, how the calls were made is not given here.
# What was measured:
# [1] = qHTS profiling for inhibitors of Plasmodium falciparum (3D7) proliferation (AID 743322);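 further: infected erythrocytes exposed to compound for 72 h before lysis; 100% = DMSO vehicle wells and 0% = 0.29 µM artemisinin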; conditions: P. falciparum 3D7 proliferation; at 28.7 µM (top of the series)
# Outline: (§1)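 Erythrocytes infected with P. falciparum (0.3% parasitemia, 2.5% hematocrit) incubated with compounds 72 h at 37 C, 5% CO2. Lysis with saponin/Triton buffer containing SYBR Green I, overnight at room temperature in the dark; DNA fluorescence (485/535 nm) normalised to 0.29 uM artemisinin and DMSO.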
# [2] = qHTS profiling for inhibitors of Plasmodium falciparum (DD2) proliferation (AID 743323); conditions: lower = more inhibition; at 28.7 µM (top of the series)
# Outline: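 Parasite DNA quantified by SYBR Green fluorescence (ex 485, em 535 nm) after saponin/Triton lysis and overnight dark incubation. Cultures: 0.3% parasitemia, 2.5% hematocrit, 72 h, 37 C; data scaled between DMSO and 0.29 uM artemisinin.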
# [3] = qHTS profiling for inhibitors of Plasmodium falciparum (HB3) proliferation (AID 743324; active means well fitted curve in the direction sought with a large enough effect; an effect the other way counts as inactive or inconclusive;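 further: 100% = DMSO vehicle wells and 0% = artemisinin-treated control wells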); conditions: Plasmodium falciparum HB3 blood-stage proliferation; at 28.7 µM (top of the series)
# Outline: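 P. falciparum HB3 grown in erythrocytes (0.3% parasitemia, 2.5% hematocrit final) with compound for 72 h at 37 C, 5% CO2. Parasite DNA detected by SYBR Green after saponin/triton lysis overnight; normalized to 0.29 uM artemisinin and DMSO.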
# [4] = qHTS profiling of the MIPE4 collection as inhibitors of Plasmodium falciparum (3D7) proliferation (AID 743344);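 further: scaled between DMSO vehicle wells and 0.29 µM artemisinin as full inhibition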; conditions: P. falciparum 3D7 in erythrocytes, SYBR Green DNA fluorescence, 72 h; at 28.5 µM (top of the series) unless noted
# Outline: as §1
# [5] = qHTS profiling of the MIPE4 collection as inhibitors of Plasmodium falciparum (DD2) proliferation (AID 743345); conditions: P. falciparum Dd2 in erythrocytes, SYBR Green DNA, 72 h; at 28.5 µM (top of the series) unless noted
# Outline: as §1
# [6] = molecular target: Arylsulfatase A (Homo sapiens) (UniProt P15289); assay: qHTS screen for enhancers of Arylsulfatase A (ASA1): LOPAC Validation Assay (AID 720538; active means well fitted curve in the direction sought with a large enough effect; an effect the other way counts as inactive or inconclusive); conditions: ASA enzyme activity, LOPAC qHTS enhancer assay; series mostly up to 57.5 µM
# Outline: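 First, ASA-I179S fibroblasts from an MLD patient adhered for 6 hrs. Next, compounds were added for 48h. Then pNCS substrate (0.5mM final) with lysis buffer reacted 14h at room temperature before NaOH stop and fluorescence measurement.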
# [7] = qHTS for compounds that reverse cellular toxicity of Amyloid beta (A-beta) peptide in yeast: LOPAC Validation Assay (AID 720559; active means well fitted curve in the direction sought with a large enough effect; an effect the other way counts as inactive or inconclusive;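 further: plate controls were DMSO for no effect and equimolar ferric chloride plus clioquinol rescue for full effect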); conditions: yeast expressing A-beta; series mostly up to 46.1 µM
# Outline: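 Activity is expressed relative to DMSO and an equimolar ferric chloride/clioquinol mix. Compounds were pinned into medium with A-beta-expressing yeast, grown 48 hr at 30 C, then read by absorbance at 600 nm.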
# [8] = qHTS for Activators of Parkin Expression: LOPAC Validation Assay (NLuc Reporter) (AID 720572; active means well fitted curve in the direction sought with a large enough effect; an effect the other way counts as inactive or inconclusive;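 further: 0% = DMSO and 100% = positive control compound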); conditions: Parkin promoter NanoLuc reporter cells, luminescence; series mostly up to 46.1 µM
# Outline: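 Parkin promoter-driven FLuc/NLuc neuronal reporter cells; 24 h plating, 7-pt dose response, 24 h at 37 C/5% CO2; FLuc then NanoLuc reagent, 10 min each, luminescence; DMSO/positive control normalized.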
# [9] = qHTS for Activators of Parkin Expression: LOPAC Validation Assay (FLuc Reporter) (AID 720573; active means well fitted curve in the direction sought with a large enough effect; an effect the other way counts as inactive or inconclusive;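 further: 0% = DMSO and 100% = positive control compounds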); conditions: Cell line, PRKN promoter firefly luciferase reporter; series mostly up to 46.1 µM
# Outline: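 A neuronal cell line harbouring FLuc and NLuc reporters behind the Parkin promoter was exposed to compounds for 24 h. Firefly luciferase signal, measured after 10 min with detection reagent, was scaled to DMSO and positive-control wells.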
# [10] = molecular target: Hexokinase-4 (Homo sapiens) + Glucokinase regulatory protein (Homo sapiens) (UniProt P35557+Q14397); assay: qHTS assay for inhibitors of recombinant human GCK-GKRP interaction: Diaphorase-coupled assay (AID 743205; active means well fitted curve in the direction sought with a large enough effect; an effect the other way counts as inactive or inconclusive); conditions: G6PDH/diaphorase resorufin fluorescence; series mostly up to 57.5 µM
# Outline: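 Inhibitors of the GCK–GKRP complex relieve GKRP suppression of GCK, detected through a G6PDH–diaphorase cascade reducing resazurin. Human GST-GCK and FLAG-GKRP are used at 10 nM with 5 mM glucose and 0.4 mM ATP.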
# Sequence of Hexokinase-4 (Homo sapiens) + Glucokinase regulatory protein (Homo sapiens) (P35557 whole entry, looked up): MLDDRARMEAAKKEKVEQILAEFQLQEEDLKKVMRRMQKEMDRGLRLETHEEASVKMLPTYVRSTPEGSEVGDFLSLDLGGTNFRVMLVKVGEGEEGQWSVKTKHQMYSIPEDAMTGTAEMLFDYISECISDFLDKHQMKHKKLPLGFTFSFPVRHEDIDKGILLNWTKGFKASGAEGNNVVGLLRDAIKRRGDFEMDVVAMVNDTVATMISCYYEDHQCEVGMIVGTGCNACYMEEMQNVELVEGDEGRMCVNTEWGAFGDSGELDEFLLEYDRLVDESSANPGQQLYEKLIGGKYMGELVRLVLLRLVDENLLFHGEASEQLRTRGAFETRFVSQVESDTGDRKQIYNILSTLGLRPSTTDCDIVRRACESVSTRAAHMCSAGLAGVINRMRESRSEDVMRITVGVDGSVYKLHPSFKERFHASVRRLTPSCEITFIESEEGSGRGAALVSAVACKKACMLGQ
# Sequence of Hexokinase-4 (Homo sapiens) + Glucokinase regulatory protein (Homo sapiens) (Q14397 whole entry, looked up): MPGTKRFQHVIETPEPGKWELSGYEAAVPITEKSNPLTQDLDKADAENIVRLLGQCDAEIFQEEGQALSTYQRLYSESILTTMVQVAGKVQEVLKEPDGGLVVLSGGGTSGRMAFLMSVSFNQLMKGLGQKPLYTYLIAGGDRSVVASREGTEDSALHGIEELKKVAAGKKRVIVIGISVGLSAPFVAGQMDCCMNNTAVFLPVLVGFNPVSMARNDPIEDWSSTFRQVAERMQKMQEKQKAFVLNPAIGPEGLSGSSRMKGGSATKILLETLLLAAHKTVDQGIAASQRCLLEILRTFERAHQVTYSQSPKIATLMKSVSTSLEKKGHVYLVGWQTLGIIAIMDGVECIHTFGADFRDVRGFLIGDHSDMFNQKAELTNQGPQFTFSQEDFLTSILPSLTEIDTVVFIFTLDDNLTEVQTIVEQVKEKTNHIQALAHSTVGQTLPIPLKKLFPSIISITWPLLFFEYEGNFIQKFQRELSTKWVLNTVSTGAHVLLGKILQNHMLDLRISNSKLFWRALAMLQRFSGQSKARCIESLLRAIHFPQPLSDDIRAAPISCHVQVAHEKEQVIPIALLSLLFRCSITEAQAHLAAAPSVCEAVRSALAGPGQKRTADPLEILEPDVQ
# Sequence of Arylsulfatase A (Homo sapiens) (P15289 whole entry, looked up): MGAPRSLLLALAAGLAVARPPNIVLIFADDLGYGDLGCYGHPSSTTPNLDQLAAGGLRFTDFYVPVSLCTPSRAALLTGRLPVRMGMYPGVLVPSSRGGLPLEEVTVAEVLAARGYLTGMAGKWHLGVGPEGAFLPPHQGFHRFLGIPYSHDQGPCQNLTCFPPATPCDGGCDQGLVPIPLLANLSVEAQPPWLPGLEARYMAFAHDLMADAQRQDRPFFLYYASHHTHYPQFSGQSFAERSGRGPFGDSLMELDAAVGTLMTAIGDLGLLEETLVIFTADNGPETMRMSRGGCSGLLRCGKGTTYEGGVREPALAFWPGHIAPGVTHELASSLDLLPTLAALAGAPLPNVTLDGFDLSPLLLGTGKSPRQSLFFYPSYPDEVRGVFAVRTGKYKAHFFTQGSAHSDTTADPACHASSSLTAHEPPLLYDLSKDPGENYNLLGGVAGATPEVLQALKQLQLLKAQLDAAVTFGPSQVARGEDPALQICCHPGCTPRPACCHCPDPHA
structure (smiles),measurement,setting,value
C[C@@H]1CCN(C(=O)CC#N)C[C@H]1N(C)c1ncnc2[nH]ccc12,remaining parasite growth % (stronger effect = lower value),[1],89.8%
same,"activity, percent of control",[2],90.1%
same,"remaining proliferation (% of control), lower = more inhibition",[3],56.2%
same,"parasite growth, % of DMSO control",[4],72.5%
same,"parasite growth remaining, % of DMSO control (lower = more inhibition)",[5],96.3%
Clc1ccc(C(c2ccc(Cl)cc2)n2cc[n+](CC(OCc3ccc(Cl)cc3Cl)c3ccc(Cl)cc3Cl)c2)cc1 (stereo not drawn),outcome,[6],inactive
same,outcome,[7],inactive
same,Potency,[8],inactive
same,Potency,[9],inactive
same,outcome,[10],inactive
same,"parasite growth, % of DMSO control",[4],6.19%
same,"parasite growth remaining, % of DMSO control (lower = more inhibition)",[5],5.85%
O=C1NC(=O)C(=Cc2cccc(C(F)(F)F)c2)S1,"parasite growth, % of DMSO control",[4],88.5%
same,"parasite growth remaining, % of DMSO control (lower = more inhibition)",[5],93.5%
CC1(C)CCC(CN2CCN(c3ccc(C(=O)NS(=O)(=O)c4ccc(NCC5CCOCC5)c([N+](=O)[O-])c4)c(Oc4cnc5[nH]ccc5c4)c3)CC2)=C(c2ccc(Cl)cc2)C1,"parasite growth, % of DMSO control",[4],18.2%
same,"parasite growth remaining, % of DMSO control (lower = more inhibition)",[5],76.7%
CC[C@H]1OC(=O)[C@H](C)C(=O)[C@H](C)[C@@H](O[C@H]2O[C@H](C)C[C@H](N(C)C)[C@@H]2O)[C@](C)(OC)C[C@@H](C)C(=O)[C@H](C)[C@H]2N(CCCCn3cnc(-c4cccnc4)c3)C(=O)O[C@]12C,"parasite growth, % of DMSO control",[4],5.78%
same,"parasite growth remaining, % of DMSO control (lower = more inhibition)",[5],14.5%
C[C@]12CCC3c4ccc(O)cc4CCC3C1CCC2=O (stereo partly drawn),"parasite growth, % of DMSO control",[4],51.9%
same,"parasite growth remaining, % of DMSO control (lower = more inhibition)",[5],75.4%
CN(C)Cc1cccc(N=C(c2ccccc2)c2c(O)[nH]c3cc(C(=O)N(C)C)ccc23)c1,"parasite growth, % of DMSO control",[4],16.4%
same,"parasite growth remaining, % of DMSO control (lower = more inhibition)",[5],30.5%
COC[C@@H](c1ccc(C(F)(F)F)cc1)N1CCN(C2(C)CCN(C(=O)c3c(C)ncnc3C)CC2)C[C@H]1C,"parasite growth, % of DMSO control",[4],31.8%
same,"parasite growth remaining, % of DMSO control (lower = more inhibition)",[5],84.7%
COc1cc(N2CCC(N3CCN(C)CC3)CC2)ccc1Nc1ncnc(Nc2ccccc2S(=O)(=O)C(C)C)n1,"parasite growth, % of DMSO control",[4],8.76%
same,"parasite growth remaining, % of DMSO control (lower = more inhibition)",[5],8.1%
COc1ccc(-c2cc(=O)c3c(O)cc(O)cc3o2)cc1O,"parasite growth, % of DMSO control",[4],30.9%
same,"parasite growth remaining, % of DMSO control (lower = more inhibition)",[5],44.4%
